AC50 and outcome data for eleven compounds are collected here from PubChem BioAssay (EPA / NIEHS).

Test [1] is described as follows: ACEA_AR_agonist_AUC_viability: ACEA Biosciences xCELLigence Real-Time Cell Analysis on Androgen Receptor Agonism for Viability (AID 2283775).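 As to AC50: viability read 80 hours after compound addition.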 The method, boiled down: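 22Rv1 cells; impedance growth kinetics; 8-pt 1:4 dilutions from 100 uM top final, ≤0.5% DMSO; n = 2; 80 h read; AUC viability, loss-of-signal vs DMSO.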
A short description of test [2]: ACEA_AR_antagonist_AUC_viability: ACEA Biosciences xCELLigence Real-Time Cell Analysis on Androgen Receptor Antagonism for Viability (AID 2283776).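 Also: 22Rv1 human prostate cancer cells growing on impedance electrode plates; hits lower the growth signal relative to DMSO meaning cytotoxicity.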 The method, boiled down: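 Impedance read-out (RT-CES): area under growth curve at 80 h post-dose, loss of signal scored vs DMSO baseline. 22Rv1 cells; 8-pt 1:4 series, top 100 uM final, ≤0.5% DMSO; biological duplicate.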

A short description of test [3]: ACEA_ER_AUC_viability: ACEA Biosciences xCELLigence Real-Time Cell Analysis on Estrogen Receptor Agonism for Viability (AID 2283782).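 Also: hit means loss of impedance signal meaning reduced cell growth or viability.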 The method in brief:
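Read-out: real-time electrical impedance (RT-CES) area under curve, loss of signal taken as reduced viability, normalized to DMSO baseline. T-47D cells, charcoal-stripped serum medium, compounds up to 100 uM final, continuous exposure, 80 h.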

The target of a further test is AR (gene 367) (UniProt P10275). Description: ACEA_AR_agonist_80hr: ACEA Biosciences xCELLigence Real-Time Cell Analysis on Androgen Receptor Agonism for Proliferation (AID 2283783).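 Also: hits increase impedance growth signal above DMSO baseline.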 The method, boiled down:
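Impedance (RT-CES) growth signal at 80 h post-dose; 22Rv1 cells, 8-pt 1:4 series, top 100 uM final, DMSO ≤0.5%; duplicate plates; gain-of-signal fit relative to DMSO baseline.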

Test [4] in a line: STM_H9_NormalizedViability: Cytotoxicity Assessment at 120 hours in the Stemina devTOX quickPredict H9 human embryonic stem cell (hESC)-based Assay (AID 2283784). The method, boiled down: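 Viability of the cell layer was taken from live-cell protease cleavage of a fluorogenic substrate after compound exposure of undifferentiated H9 stem cells, with replenishment each 24h. Fluorescence was normalized to vehicle (0.1% DMSO).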

Results filed as inconclusive are left out. Active and inactive are the calls of the source. The calls were made as follows: active = hit-call score of the fitted dose curve at least 0.9, where 1 is the maximum; inconclusive = response in the unintended direction; inactive = score below 0.9.

Chain of AR (gene 367) (P10275 whole entry, looked up): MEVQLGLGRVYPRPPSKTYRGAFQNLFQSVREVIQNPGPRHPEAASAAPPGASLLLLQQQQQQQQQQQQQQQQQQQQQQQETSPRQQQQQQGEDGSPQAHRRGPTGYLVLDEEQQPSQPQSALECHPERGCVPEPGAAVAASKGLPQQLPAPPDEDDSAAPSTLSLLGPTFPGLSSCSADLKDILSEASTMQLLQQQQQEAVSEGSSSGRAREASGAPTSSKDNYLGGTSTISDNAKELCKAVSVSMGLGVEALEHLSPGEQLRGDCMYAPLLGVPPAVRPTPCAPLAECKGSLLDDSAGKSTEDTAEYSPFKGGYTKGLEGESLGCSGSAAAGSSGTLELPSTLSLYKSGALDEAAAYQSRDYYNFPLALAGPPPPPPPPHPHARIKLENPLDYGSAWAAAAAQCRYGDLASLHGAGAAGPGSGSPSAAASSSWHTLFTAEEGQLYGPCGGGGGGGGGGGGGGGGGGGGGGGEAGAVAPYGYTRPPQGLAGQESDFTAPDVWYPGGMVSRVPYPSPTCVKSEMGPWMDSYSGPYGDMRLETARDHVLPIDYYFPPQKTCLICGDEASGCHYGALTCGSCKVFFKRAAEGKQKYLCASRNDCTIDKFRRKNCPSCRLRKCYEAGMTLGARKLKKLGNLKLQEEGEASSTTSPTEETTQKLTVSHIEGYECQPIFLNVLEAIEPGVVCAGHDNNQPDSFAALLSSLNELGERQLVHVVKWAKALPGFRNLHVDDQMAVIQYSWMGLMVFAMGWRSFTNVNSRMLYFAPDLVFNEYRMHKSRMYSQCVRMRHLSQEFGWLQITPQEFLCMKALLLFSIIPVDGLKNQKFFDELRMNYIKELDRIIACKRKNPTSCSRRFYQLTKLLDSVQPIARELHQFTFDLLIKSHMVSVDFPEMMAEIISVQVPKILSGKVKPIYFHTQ

In the case of `CC(C)(OOC(C)(C)c1ccccc1)c1ccccc1`, the values for the half-maximal activity concentration (AC50) in test [1], in test [2] and in test [3] were 17.2 µM (active), 24.5 µM (active) and 77.1 µM (active), respectively. For the same compound, the call with AR (gene 367) was inactive.

For `CCCSC(=O)N(CCC)CCC`, the call in test [2] was inactive.

Regarding `CCCCCCCCCCCCCN1CC(C)OC(C)C1` (stereo not drawn), the compound was called inactive in test [1], in test [2] and in test [4].

For the compound `OCCOCCO`, in test [2], the call was inactive.

Turning to `CC(C)(C)OOC(C)(C)CCC(C)(C)OOC(C)(C)C`, the result in test [2] was inactive.

`c1ccc2c(c1)oc1ccccc12`: the compound was called inactive in test [2].

Regarding `CC(C)N(Cc1ccccc1)C(=O)C(C)(C)C`, the outcome in test [2] was inactive.

Regarding `[O-][Cl+]O`, the call in test [2] was inactive.

As to `ClC1=C(Cl)[C@]2(Cl)[C@H]3[C@H]([C@@H]4C=C[C@H]3C4)[C@@]1(Cl)C2(Cl)Cl`, the half-maximal activity concentration (AC50) in test [1] was 18.1 µM (active); in test [2], 18.1 µM (active); in test [3] it was 74.5 µM (active).

Turning to `O=[N+]([O-])C(Br)(CO)CO`, in the test with AR (gene 367), the outcome was inactive.

With `CCNS(=O)(=O)C(F)(F)C(F)(F)C(F)(F)C(F)(F)C(F)(F)C(F)(F)C(F)(F)C(F)(F)F`, the concentration at half-maximal activity (AC50) with AR (gene 367) is 48.2 µM (active).

One may read the AC50 as the concentration giving half of the maximal activity seen.
